In PubChem BioAssay (Tox21):
Results filed as inconclusive are left out. Calls of active or inactive are those of the source. Unless noted, calls follow the shape of the dose curve; as a rule, active = well fitted curve in the direction sought with a large enough effect in the repeat runs; inconclusive = weak or mixed curves; inactive = no such curve, though single readings can be large; an effect the other way counts as inactive or inconclusive.

What was measured:
[1] = target: Estrogen receptor beta (Homo sapiens) (UniProt Q92731); experiment: qHTS assay to identify small molecule agonists of the estrogen receptor beta (ER-beta) signaling pathway (AID 1259377; active = well fitted activation curve with a large enough effect in the signal ratio in the repeat runs, not every such curve was filed as active; the % refers to the signal ratio)
Method in brief: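 A UAS-controlled beta-lactamase reporter in ER-beta-UAS-bla HEK293T cells reports receptor activation. Compounds act for 16 hr at 37C in 2% charcoal-stripped serum, and a FRET substrate is read by fluorescence after 2 hours.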

[2] = target: Estrogen receptor beta (Homo sapiens) (UniProt Q92731); experiment: qHTS assay to identify small molecule antagonists of the estrogen receptor beta (ER-beta) signaling pathway (AID 1259378; active = well fitted inhibition curve with a large enough effect in the signal ratio in the repeat runs, not every such curve was filed as active; the % refers to the signal ratio)
Method in brief: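 ER-beta-UAS-bla HEK293T (GripTite) cells in 2% charcoal-stripped FBS medium were preincubated 6 hr at 37C, dosed with compound, then stimulated with 1 nM E2 (final) for 16 hr; beta-lactamase reporter read by B/G FRET fluorescence after 2 hr substrate loading.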

[3] = qHTS assay to identify small molecule agonists of the androgen receptor (AR) signaling pathway in the presence of an antagonist - cell viability counter screen (AID 1259379);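 also: MDA-kb2 human breast cancer cells carrying an MMTV luciferase reporter; series mostly up to about 92 µM; nearly all actives have a fitted effect of over 25% in size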
Method in brief: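 MDA-kb2 viability measured by CellTiter-Fluor fluorescence in the same wells as the luciferase signal; nilutamide 3.0uM final; 15-point compound titration; 16 hr at 37C.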

[4] = qHTS assay to identify small molecule agonists of the estrogen receptor beta (ER-beta) signaling pathway - cell viability counter screen (AID 1259380); also: nearly all actives have a fitted effect of over 30% in size
Method in brief: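 Measured: luminescence from CellTiter-Glo after 30 min at room temperature, added to wells already read for the LiveBLAzer FRET reporter (2 hr substrate); ER-beta-UAS-bla HEK293T cells had 16 hr compound treatment at 37C, 5% CO2.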

[5] = qHTS assay to identify small molecule antagonists of the estrogen receptor beta (ER-beta) signaling pathway - cell viability counter screen (AID 1259382); also: series mostly up to about 92 µM; nearly all actives have a fitted effect of over 55% in size
Method in brief: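 Readout: luminescence, CellTiter-Glo, same wells as bla assay. System: ER-beta-UAS-bla GripTite HEK293T, 2% charcoal-stripped FBS. Exposure: compounds plus 1nM 17-beta-estradiol, 16 hr, 37C.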

[6] = target: Estrogen receptor (Homo sapiens) (UniProt P03372); experiment: qHTS assay to identify small molecule agonists of the estrogen receptor alpha (ER-alpha) signaling pathway in the presence of an antagonist (AID 1259383; calls by dose curve; also: top concentration of the series differs between compounds; nearly all actives have a fitted effect of over 15% in size)
Method in brief: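 Quantitative HTS confirmation: compounds titrated at 15 concentrations onto estrogen-deprived VM7Luc4E2 cells carrying a four-ERE luciferase construct, with ICI-182,780 present at 10.0nM final. Signal is luminescence after 22hr exposure.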

[7] = qHTS assay to identify small molecule agonists or antagonists of the thyroid stimulating hormone receptor (TSHR) signaling pathway - wild type cell line counter screen (AID 1259384; calls by dose curve)
Method in brief: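 Wild-type HEK293 cells were plated 18 h at 37 C/5% CO2, pin-dosed with compound plus Ro20-1724 medium, held 30 min at room temperature, then given cAMP-d2 and anti-cAMP-cryptate; fluorescence was read after 1 h. Fifteen concentrations, triplicate.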

[8] = target: Thyrotropin receptor (Homo sapiens) (UniProt P16473); experiment: qHTS assay to identify small molecule antagonists of the thyroid stimulating hormone receptor (TSHR) signaling pathway (AID 1259385; calls by dose curve; also: nearly all actives have a fitted effect of over 20% in size)
Method in brief: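 TSHR-HEK293 cells were plated and held 18 h at 37C/5% CO2, then given compound plus Ro20-1724 and stimulated with TSH at 1.5 ng/mL final. After 30 min at room temperature, cAMP was detected with cAMP-d2/anti-cAMP-cryptate (1 h) by fluorescence.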

[9] = qHTS assay to identify small molecule agonists of the estrogen receptor alpha (ER-alpha) signaling pathway in the presence of an antagonist - cell viability counter screen (AID 1259386);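 also: series mostly up to about 92 µM; cells exposed to compounds for 22 h at 37 °C before the viability read; nearly all actives have a fitted effect of over 30% in size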
Method in brief: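 The test measures whether compounds kill ER-alpha reporter cells (VM7Luc4E2) under antagonist co-treatment (ICI-182,780, 10.0nM). Fluorescence from CellTiter-Fluor is read after a 22hr exposure.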

[10] = target: Androgen receptor (Homo sapiens) (UniProt P10275); experiment: qHTS assay to identify small molecule agonists of the androgen receptor (AR) signaling pathway in the presence of an antagonist (AID 1259381; calls by dose curve; also: nearly all actives have a fitted effect of over 15% in size)
Method in brief: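 Luminescent ONE-Glo read, 30min at room temperature, follows 16hr compound exposure (15 concentrations) of MDA-kb2 cells at 37C, 0% CO2, with nilutamide added at 3.0uM final.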
% is scaled to controls: 0 for no effect and ±100 for the full control effect.

Chain of Thyrotropin receptor (Homo sapiens) (P16473 whole entry, looked up): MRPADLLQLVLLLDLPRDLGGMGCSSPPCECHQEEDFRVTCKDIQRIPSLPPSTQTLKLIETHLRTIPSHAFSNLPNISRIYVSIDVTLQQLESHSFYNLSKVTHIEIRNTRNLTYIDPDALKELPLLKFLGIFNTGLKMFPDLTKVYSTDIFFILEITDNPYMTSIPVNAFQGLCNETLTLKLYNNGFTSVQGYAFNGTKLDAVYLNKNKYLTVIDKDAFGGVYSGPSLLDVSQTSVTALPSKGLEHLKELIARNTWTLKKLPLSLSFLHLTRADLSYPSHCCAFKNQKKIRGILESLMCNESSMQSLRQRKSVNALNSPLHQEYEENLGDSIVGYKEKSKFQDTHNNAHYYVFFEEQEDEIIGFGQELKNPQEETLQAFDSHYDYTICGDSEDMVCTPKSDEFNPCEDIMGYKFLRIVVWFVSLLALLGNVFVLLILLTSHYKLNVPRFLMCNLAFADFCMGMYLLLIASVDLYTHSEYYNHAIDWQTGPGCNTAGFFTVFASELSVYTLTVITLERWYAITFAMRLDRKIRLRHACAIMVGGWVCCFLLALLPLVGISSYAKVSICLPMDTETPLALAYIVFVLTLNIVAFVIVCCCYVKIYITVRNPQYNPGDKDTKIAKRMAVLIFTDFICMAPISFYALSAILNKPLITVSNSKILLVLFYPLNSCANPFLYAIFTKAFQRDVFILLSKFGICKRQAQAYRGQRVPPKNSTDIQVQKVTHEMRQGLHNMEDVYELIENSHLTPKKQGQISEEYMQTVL
Chain of Estrogen receptor beta (Homo sapiens) (Q92731 whole entry, looked up): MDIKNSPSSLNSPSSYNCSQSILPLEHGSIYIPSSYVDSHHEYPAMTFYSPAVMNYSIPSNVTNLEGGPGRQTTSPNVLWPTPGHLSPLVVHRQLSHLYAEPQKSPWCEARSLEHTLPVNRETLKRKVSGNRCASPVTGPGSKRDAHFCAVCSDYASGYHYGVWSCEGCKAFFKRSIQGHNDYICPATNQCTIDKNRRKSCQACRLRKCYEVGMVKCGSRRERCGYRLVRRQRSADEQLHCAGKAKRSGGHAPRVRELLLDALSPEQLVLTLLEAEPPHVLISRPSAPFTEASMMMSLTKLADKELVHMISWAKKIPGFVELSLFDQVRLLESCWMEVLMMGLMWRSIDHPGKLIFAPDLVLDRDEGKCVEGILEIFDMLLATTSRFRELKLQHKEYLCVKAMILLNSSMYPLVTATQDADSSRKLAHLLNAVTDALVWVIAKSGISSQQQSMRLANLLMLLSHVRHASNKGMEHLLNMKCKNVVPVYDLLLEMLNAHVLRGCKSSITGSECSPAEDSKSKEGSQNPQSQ
Chain of Androgen receptor (Homo sapiens) (P10275 whole entry, looked up): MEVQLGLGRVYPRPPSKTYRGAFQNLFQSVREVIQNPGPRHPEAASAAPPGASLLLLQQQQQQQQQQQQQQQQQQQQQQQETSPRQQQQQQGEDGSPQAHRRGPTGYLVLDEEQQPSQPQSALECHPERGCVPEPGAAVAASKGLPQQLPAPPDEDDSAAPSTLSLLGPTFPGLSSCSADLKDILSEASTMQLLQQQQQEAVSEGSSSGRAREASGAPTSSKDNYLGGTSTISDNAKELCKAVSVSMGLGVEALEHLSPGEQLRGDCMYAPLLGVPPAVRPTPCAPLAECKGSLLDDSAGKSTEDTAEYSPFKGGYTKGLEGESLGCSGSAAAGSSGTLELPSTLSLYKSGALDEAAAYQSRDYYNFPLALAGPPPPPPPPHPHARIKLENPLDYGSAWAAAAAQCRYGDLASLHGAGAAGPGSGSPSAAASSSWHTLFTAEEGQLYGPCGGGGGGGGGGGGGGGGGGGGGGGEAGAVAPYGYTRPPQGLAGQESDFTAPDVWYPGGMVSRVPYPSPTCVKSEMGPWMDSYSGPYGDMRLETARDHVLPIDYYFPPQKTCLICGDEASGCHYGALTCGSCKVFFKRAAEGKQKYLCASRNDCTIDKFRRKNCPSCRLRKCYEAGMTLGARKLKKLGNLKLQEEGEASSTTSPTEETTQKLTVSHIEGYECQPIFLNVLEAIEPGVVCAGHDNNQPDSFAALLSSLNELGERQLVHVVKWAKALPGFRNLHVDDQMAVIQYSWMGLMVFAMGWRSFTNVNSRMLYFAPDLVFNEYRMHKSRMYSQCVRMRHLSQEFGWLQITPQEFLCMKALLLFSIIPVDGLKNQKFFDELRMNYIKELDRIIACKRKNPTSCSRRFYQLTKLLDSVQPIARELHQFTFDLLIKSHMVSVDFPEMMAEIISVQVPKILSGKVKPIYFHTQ
Chain of Estrogen receptor (Homo sapiens) (P03372 whole entry, looked up): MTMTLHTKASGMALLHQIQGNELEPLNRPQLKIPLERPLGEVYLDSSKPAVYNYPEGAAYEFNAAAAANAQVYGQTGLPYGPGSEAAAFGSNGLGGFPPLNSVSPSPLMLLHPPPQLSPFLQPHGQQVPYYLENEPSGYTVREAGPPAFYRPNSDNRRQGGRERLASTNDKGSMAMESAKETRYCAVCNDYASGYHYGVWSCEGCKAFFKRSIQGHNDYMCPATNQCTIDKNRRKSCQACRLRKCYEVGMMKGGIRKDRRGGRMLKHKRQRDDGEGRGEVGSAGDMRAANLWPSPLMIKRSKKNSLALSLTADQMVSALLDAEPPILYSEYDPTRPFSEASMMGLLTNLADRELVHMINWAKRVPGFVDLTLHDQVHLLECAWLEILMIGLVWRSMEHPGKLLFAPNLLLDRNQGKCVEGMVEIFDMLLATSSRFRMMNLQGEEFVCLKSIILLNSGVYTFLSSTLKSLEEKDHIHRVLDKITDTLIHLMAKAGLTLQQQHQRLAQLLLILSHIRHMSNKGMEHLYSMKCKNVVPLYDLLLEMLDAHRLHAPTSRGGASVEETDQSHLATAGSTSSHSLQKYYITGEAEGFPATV

CCCCC1=NC2(CCCC2)C(=O)N1Cc1ccc(-c2ccccc2-c2nn[nH]n2)cc1
inactive: Potency [1] | Potency [2] | Potency [3] | Potency [4] | Potency [5] | Potency [6]

C[N+](C)(C)CCOC(=O)CCC(=O)OCC[N+](C)(C)C
inactive: Potency [1] | Potency [2] | Potency [3] | Potency [4] | Potency [5] | Potency [6] | Potency [7] | Potency [8] | Potency [9]

CCOC(=O)COC(=O)c1cc(Oc2ccc(C(F)(F)F)cc2Cl)ccc1[N+](=O)[O-]
inactive: Potency [1] | Potency [2] | Potency [3] | Potency [4] | Potency [10] | Potency [5] | Potency [7] | Potency [9]

CCOC(=O)C(O)c1ccccc1 (stereo not given)
inactive: Potency [1] | Potency [2] | Potency [3] | Potency [4] | Potency [10] | Potency [5] | Potency [6] | Potency [7] | Potency [8] | Potency [9]

NC(N)=NCCC[C@H](N)C(=O)O
inactive: activation [1] -0.985% [at 8.39 µM] | activity, negative = inhibition [2] 14.4% [at 8.39 µM] | activity change, negative = cytotoxicity [3] 2.11% [at 8.39 µM] | activity change, negative = cytotoxicity [4] 6.72% [at 8.39 µM] | activity change, negative = cytotoxicity [5] 6.28% [at 8.39 µM] | activation [6] -0.001% [at 8.39 µM] | cAMP activity change [7] -11% [at 8.39 µM, active compounds read high] | activity change, negative = inhibition [8] -0.191% [at 8.39 µM] | activity change, negative = cytotoxicity [9] 0.856% [at 8.39 µM]

CCO[Si](CCCCl)(OCC)OCC
inactive: Potency [1] | Potency [2] | Potency [3] | Potency [4] | Potency [5] | Potency [6] | Potency [7] | Potency [8] | Potency [9]

CCOCC(O)COc1ccc(NC(=O)CC[S+](C)C)cc1 (stereo not given)
inactive: Potency [1] | Potency [2] | Potency [3] | Potency [4] | Potency [5] | Potency [6] | Potency [7] | Potency [8] | Potency [9]

Cc1ncc(CO)c(C=O)c1O
inactive: Potency [1] | Potency [2] | Potency [3] | Potency [4] | Potency [5] | Potency [6] | Potency [7] | Potency [8] | Potency [9]

NCc1ccccc1Sc1ccccc1CO
inactive: Potency [1] | Potency [2] | Potency [3] | Potency [4] | Potency [10] | Potency [5] | Potency [6] | Potency [7] | Potency [9]

CC(CC=O)c1ccccc1 (stereo not given)
inactive: Potency [1] | Potency [2] | Potency [3] | Potency [4] | Potency [5] | Potency [6] | Potency [7] | Potency [8] | Potency [9]

CCO[C@H](Cc1ccc(OCCc2ccc(OS(C)(=O)=O)cc2)cc1)C(=O)O
inactive: Potency [1] | Potency [2] | Potency [3] | Potency [4] | Potency [10] | Potency [5] | Potency [6] | Potency [9]

CN(C)CCN(Cc1ccsc1)c1ccccn1
inactive: Potency [1] | Potency [2] | Potency [3] | Potency [4] | Potency [10] | Potency [5] | Potency [6] | Potency [9]

NCC(=O)CCC(=O)O
inactive: Potency [1] | Potency [2] | Potency [3] | Potency [4] | Potency [5] | Potency [6] | Potency [7] | Potency [8] | Potency [9]

CCCn1cnc2c1c(=O)n(CCCCC(C)=O)c(=O)n2C
inactive: Potency [1] | Potency [2] | Potency [3] | Potency [4] | Potency [10] | Potency [5] | Potency [6] | Potency [7] | Potency [9]

CC(C)(COC(=O)c1ccccc1)COC(=O)c1ccccc1
inactive: Potency [1] | Potency [2] | Potency [3] | Potency [4] | Potency [5] | Potency [7] | Potency [8] | Potency [9]

CCC(C)c1cc(C(C)(C)C)c(O)c(C(C)(C)C)c1 (stereo not given)
inactive: Potency [1] | Potency [2] | Potency [3] | Potency [4] | Potency [5] | Potency [7] | Potency [8] | Potency [9]

O=C(O)c1ccccc1Cl
inactive: Potency [1] | Potency [2] | Potency [3] | Potency [4] | Potency [5] | Potency [7] | Potency [8] | Potency [9]

CCC(CC)Nc1ccc(C)c(C)c1
inactive: Potency [1] | Potency [2] | Potency [3] | Potency [4] | Potency [5] | Potency [6] | Potency [9]

CC(CSC(=O)c1ccccc1)C(=O)N1C[C@@H](Sc2ccccc2)C[C@H]1C(=O)O (stereo not given in full)
inactive: activation [1] -2.37% [at 19 µM] | activity, negative = inhibition [2] -3.38% [at 19 µM] | activity change, negative = cytotoxicity [3] 1.42% [at 19 µM] | activity change, negative = cytotoxicity [4] 0.0866% [at 19 µM] | activity change, negative = cytotoxicity [5] 5.8% [at 19 µM] | Potency [6] | cAMP activity change [7] 7.8% [at 18.9 µM, active compounds read high] | activity change, negative = cytotoxicity [9] 3.85% [at 19 µM]

C1CCCNCCC1
inactive: Potency [1] | Potency [2] | Potency [3] | Potency [4] | Potency [5] | Potency [7] | Potency [8] | Potency [9]

CC(C)(O)c1ccc(CNC(=O)c2cccnc2Oc2ccc(F)cc2)cc1
inactive: Potency [1] | Potency [2] | Potency [3] | Potency [4] | Potency [5] | Potency [7] | Potency [8] | Potency [9]

CCCCCCCCO[C@@H]1O[C@H](CO)[C@@H](O)[C@H](O)[C@H]1O
inactive: Potency [1] | Potency [2] | Potency [3] | Potency [4] | Potency [5] | Potency [6] | Potency [7] | Potency [8] | Potency [9]
